From PubChem BioAssay AID977621 (Broad Institute, 2014)
Fewer than 10 of roughly 1,900 compounds were called active. About 6% were inconclusive and are not listed. A selection follows. Unmarked numbers belong to inactive results.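 Rule for the calls: active = Wild-type ribosome reporter drop at least double the humanized mutant ribosome reporter drop, growth loss under a set limit; inconclusive = no clear call, values can overlap the other calls; inactive = the rest.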

Assay: wild-type E. coli growth inhibition versus H69 humanized strain – H69 mutant RFP, wild-type GFP, cherry-pick, dose response (AID 977621);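 note: wild-type GFP and H69 mutant RFP strains grown together 50/50 in each well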
Settings: fluorescence, 24 h; series mostly up to 50 µM; activity change, negative = inhibition: at the top concentration

Structure (SMILES)	activity change, negative = inhibition
O=C(Nc1cccc(Cl)c1)N1C[C@@H]2[C@H](c3ccccc31)[C@H](CO)N2Cc1ccncc1	-11.3
CNC(=O)c1ccsc1NC(=O)c1ccc(S(=O)(=O)N2CCc3ccccc32)cc1	-12.4
Cc1ccccc1S(=O)(=O)NC(=O)C1(C)CCN1C(=O)C1(c2ccc(Cl)cc2)CC1 (configuration not stated)	-27.3
CCc1c(N=O)c(-c2ccccc2)n(O)[n+]1[O-]	-13.6
CCc1cc2cc(OC)ccc2nc1SCC(=O)Nc1cc(OC)c(OC)cc1C(=O)O	-9.53
CC1CCCC(NC(=O)COC(=O)[C@@H]2CC(O)CN2S(=O)(=O)c2ccc3c(c2)OCCO3)C1C (some centres not stated)	-14.8
Cn1cc(CCC(=O)NCc2ccc3c(c2)OCO3)c2ccccc21	-1.57
C[C@@H](Nc1nc(-c2ccccc2)nc2c1oc1ccccc12)C(=O)O	0.697
CC(=O)Nc1ccc(CNc2nc(NCCN(C)C)nc3cc(-c4ccccc4)sc23)cc1	-6.2
Fc1cccc(Cl)c1CSc1ccc(-c2ccco2)nn1	-7.72
Cc1ccc(C(=O)NCC(=O)OCC(=O)Nc2cccc(S(=O)(=O)N3CCCC3)c2)cc1C	-11.8
Cc1cc(C)cc(NC(=O)c2cccc(NC(=O)C3C4CC5OC(=O)C3C5C4)c2)c1 (configuration not stated)	-23.8
Cc1ccc(OCCCC(=O)NC(C)c2ccccc2)c(C)c1 (configuration not stated)	1.35
Cc1nn(C(C)(C)C)c(OC(=O)CC(C)C)c1S(=O)(=O)c1ccccc1	-8.86
O=C(NCCc1csc(-c2ccccc2)n1)c1ccccc1F	-4.03
Cc1cccc(NC(=O)c2nc(S(=O)(=O)Cc3ccccc3)ncc2Cl)c1	1.78
Cc1ccc(-c2c[n+](CC(=O)Nc3ccccc3)c3n2CCC3)cc1	0.924
COc1ccc(C(C)=O)cc1COc1ccc(Cl)c(C)c1	-0.916
COc1cccc(S(=O)(=O)N2CCCCN3[C@H](C2)[C@H](c2ccc(C#CC(C)C)cc2)[C@@H]3CO)c1	-7.66

Structure (SMILES)	activity change, negative = inhibition
COc1ccc2c(c1)c1ncn(Cc3ccccn3)c(=O)c1n2C	7.92
O=C(Nc1nnc(Cc2ccc(Cl)cc2)s1)c1ccncc1	-2.34
Cc1ccc2c(N)c(C(=O)c3ccccc3)sc2n1	5.41
Cc1onc(-c2ccccc2Cl)c1C(=O)OCC(=O)c1ccccc1	-7.36
COc1ccc(CN(C)C[C@H]2Oc3ccc(NS(=O)(=O)c4ccc(Cl)cc4)cc3CC(=O)N([C@@H](C)CO)C[C@H]2C)cc1	-3.97
Cc1ccc(F)c(NC(=O)CCOc2ccccc2C)c1	-5.24
COc1ccccc1N1CCN(Cc2ccc(OC)c3ccccc23)CC1	-8.52
CC1CCCN(c2ccc(C(=O)NCCc3ccccc3)cn2)C1 (configuration not stated)	-2.97
COc1ccc(C2=NN(C(=O)c3cccnc3)C(c3ccccc3)C2)cc1 (configuration not stated)	-12.2
Cc1ncoc1C(=O)NCCC(c1ccccc1)c1ccccc1	-2.92
OCCN(Cc1ccccc1)Cc1ccc(Cl)cc1	-28.9
Cc1ccccc1-n1nnnc1SCCCC(=O)c1ccc(F)cc1	-3.23
CCN(CC)C(=O)c1sc2nc(-c3ccccc3)ccc2c1N	-8.31
CCn1c(NC(=O)c2nn(C)cc2Br)nc2ccccc21	0.246
Cc1ccc(S(=O)(=O)N2CC(=O)Nc3ccccc32)cc1C	-1.95
COC(=O)c1cc(C)sc1NC(=O)CC1Nc2ccccc2NC1=O (configuration not stated)	-4.8
O=C(NCCc1ccccc1)c1cccc(NC(=O)c2ccccc2)c1	-14
C[C@@H]1CN([C@@H](C)CO)C(=O)c2cc(NS(=O)(=O)c3ccccc3)ccc2O[C@@H]1CN(C)Cc1ccc(C(=O)Nc2ccccc2N)cc1	-10.1
